Compounds without any hit were thinned out: in the full panel of roughly 79,000, 15% have a hit. The source made the active and inactive calls. No stated cut-off is given here; in the data, active means growth inhibition above about 70%; inactive means the rest.
Tests used:
[1] = NCI Yeast Anticancer Drug Screen. Data for the rad52 strain (AID 147);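 further: 0% = growth of vehicle-treated control cultures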; details: S. cerevisiae rad52 mutant growth inhibition, stronger effect = higher value
Method in brief: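 Compounds are applied to a genetically defined yeast strain lacking normal DNA damage repair, and inhibition of growth is expressed relative to cultures given vehicle only.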

[2] = NCI Yeast Anticancer Drug Screen. Data for the wt1 strain (AID 149);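 further: 0% = growth of vehicle-treated wt1 cultures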; details: S. cerevisiae wt1 strain (SPY 50644) growth inhibition, stronger effect = higher value
Method in brief: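 Yeast wt1 strain exposed to compounds; growth inhibition measured relative to vehicle-treated controls.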

[3] = NCI Yeast Anticancer Drug Screen. Data for the rad50EPP+ strain (AID 151);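 further: 0% = growth of vehicle-treated control cultures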; details: S. cerevisiae rad50 mutant strain, stronger effect = higher value
Method in brief: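 Compounds were applied to the rad50EPP+ yeast strain, which bears a defined DNA repair alteration, and growth inhibition was determined relative to vehicle-treated cultures.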

[4] = NCI Yeast Anticancer Drug Screen. Data for the mgt1 strain (AID 153); details: S. cerevisiae mgt1 mutant growth inhibition, stronger effect = higher value
Method in brief: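 Strain: mgt1 yeast, one of a set carrying defined DNA damage repair or cell cycle control alterations. Compound-treated growth compared with vehicle.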

[5] = NCI Yeast Anticancer Drug Screen. Data for the rad50 strain (AID 155);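 further: 0% = growth of vehicle-only cultures of the same strain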; details: S. cerevisiae rad50 strain growth inhibition, stronger effect = higher value
Method in brief: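 Yeast carrying a defined DNA repair defect were exposed to test compounds, and growth was compared with vehicle-treated controls to give percent inhibition.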

[6] = NCI Yeast Anticancer Drug Screen. Data for the mec2-1 strain (AID 157); details: S. cerevisiae mec2-1 strain, stronger effect = higher value
Method in brief: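 Strain: mec2-1 (DNA repair/cell cycle alteration). Compound exposure, then growth measured; inhibition expressed relative to vehicle.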

[7] = NCI Yeast Anticancer Drug Screen. Data for the rad14 strain (AID 159);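 further: 0% = growth of vehicle-treated control cultures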; details: S. cerevisiae rad14 strain growth inhibition, stronger effect = higher value
Method in brief: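 Yeast cells carrying a defined DNA-repair defect were exposed to compounds, and growth inhibition was calculated relative to vehicle-treated control cultures.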

[8] = NCI Yeast Anticancer Drug Screen. Data for the sgs1 mgt1 strain (AID 161);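 further: 0% = growth of cultures given vehicle only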; details: S. cerevisiae sgs1 mgt1 strain, stronger effect = higher value
Method in brief: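 Inhibition of yeast growth, normalised to vehicle-treated controls, is reported for a strain bearing genetic alterations in DNA damage repair.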

[9] = NCI Yeast Anticancer Drug Screen. Data for the CLN2oe strain (AID 163);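 further: 0% = growth of vehicle-only control cultures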; details: S. cerevisiae CLN2oe strain, stronger effect = higher value
Method in brief: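 Growth of a genetically modified yeast strain is measured after compound exposure and compared with cultures given vehicle alone.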

[10] = NCI Yeast Anticancer Drug Screen. Data for the cln2 rad14 strain (AID 165);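 further: 0% = growth equal to vehicle treated cultures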; details: S. cerevisiae cln2 rad14 strain, stronger effect = higher value
Method in brief: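 Compounds are applied to the cln2 rad14 yeast strain, and growth is then compared with that of vehicle-treated cultures to give inhibition.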

[11] = NCI Yeast Anticancer Drug Screen. Data for the bub3 strain (AID 167); details: S. cerevisiae bub3 mutant strain, stronger effect = higher value
Method in brief: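 Compounds were applied to a genetically altered yeast strain carrying a cell-cycle control defect. Growth inhibition was scored against vehicle-treated controls.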

[12] = NCI Yeast Anticancer Drug Screen. Data for the wt2 strain (AID 169);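 further: 0% = growth of vehicle-treated yeast cultures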; details: S. cerevisiae wt2 strain growth inhibition, stronger effect = higher value
Method in brief: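 This strain belongs to a panel of yeast strains with defined genetic alterations in DNA damage repair or cell cycle control. Compounds are applied, and growth inhibition is measured against vehicle-treated cultures.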

[13] = NCI Yeast Anticancer Drug Screen. Data for the mlh1 strain (AID 171);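 further: 0% = growth of vehicle-treated control cultures of the same strain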; details: S. cerevisiae mlh1 strain growth inhibition, stronger effect = higher value
Method in brief: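 Growth of the mutant yeast strain after compound exposure, expressed as inhibition relative to vehicle-only controls.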

[14] = NCI Yeast Anticancer Drug Screen. Data for the sgs1 strain (AID 173);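 further: 0% = growth of vehicle-only control cultures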; details: S. cerevisiae sgs1 mutant, stronger effect = higher value
Method in brief: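 Growth of a yeast strain bearing a defined genetic alteration is measured after compound treatment. Inhibition is expressed relative to vehicle-only controls.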

[15] = NCI Yeast Anticancer Drug Screen. Data for the mlh1 rad18 strain (AID 175); details: S. cerevisiae mlh1 rad18 strain growth inhibition, stronger effect = higher value
Method in brief: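 Read-out is yeast growth inhibition, calculated against vehicle-only controls. The compound was applied to a strain engineered with DNA damage repair alterations.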

[16] = NCI Yeast Anticancer Drug Screen. Data for the rad18 strain (AID 177); details: S. cerevisiae rad18 mutant growth inhibition, stronger effect = higher value
Method in brief: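 Growth of the mutant yeast strain after compound exposure, normalised to vehicle-only cultures.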

[17] = at 5.0 µM (retest, dose inferred, filed as 0.5)
[18] = at 50.0 µM (retest, dose inferred, filed as 5.0)

Measured: growth inhibition

COC1/C=C\C=C(/C)C(=O)NC2=CC(=O)C(=O)C(=C2O)CC(C)CC(OC)C(O)C(C)/C=C(\C)C1OC(N)=O (stereo unspecified)
active: [1]; at 11.0 µM 94% | [1]; at 33.0 µM 98% | [1]; at 100.0 µM 97% | [2]; at 11.0 µM 86% | [2]; at 33.0 µM 95% | [2]; at 100.0 µM 94% | [4]; at 11.0 µM 90% | [4]; at 33.0 µM 96% | [4]; at 100.0 µM 95% | [5]; at 11.0 µM 94% | [5]; at 33.0 µM 96% | [5]; [18] 94% | [5]; at 50.0 µM 87.5% | [5]; at 100.0 µM 95% | [6]; at 11.0 µM 94% | [6]; at 33.0 µM 96% | [6]; [18] 97% | [6]; at 50.0 µM 89.8% | [6]; at 100.0 µM 95% | [7]; at 11.0 µM 91% | [7]; at 33.0 µM 95% | [7]; at 100.0 µM 95% | [8]; [18] 95% | [8]; at 50.0 µM 89.8% | [9]; at 11.0 µM 94% | [9]; at 33.0 µM 95% | [9]; at 100.0 µM 94% | [10]; [18] 96% | [10]; at 50.0 µM 77.8% | [11]; at 11.0 µM 93% | [11]; at 33.0 µM 96% | [11]; [18] 97% | [11]; at 50.0 µM 86.2% | [11]; at 100.0 µM 95% | [12]; at 11.0 µM 89% | [12]; at 33.0 µM 96% | [12]; at 100.0 µM 96% | [13]; at 11.0 µM 89% | [13]; at 33.0 µM 94% | [13]; at 100.0 µM 94% | [14]; at 11.0 µM 91% | [14]; at 33.0 µM 96% | [14]; at 100.0 µM 95% | [15]; [18] 92% | [15]; at 50.0 µM 83.2% | [16]; at 11.0 µM 91% | [16]; at 33.0 µM 96% | [16]; at 100.0 µM 95%
inactive: [1]; at 1.2 µM 24% | [1]; at 3.7 µM 32% | [2]; at 1.2 µM 10% | [2]; at 3.7 µM -17% | [3]; at 1.2 µM 15% | [3]; at 3.7 µM 2% | [3]; at 11.0 µM 3% | [3]; at 33.0 µM 7% | [3]; at 100.0 µM 46% | [4]; at 1.2 µM -10% | [4]; at 3.7 µM 28% | [5]; at 1.2 µM 17% | [5]; at 3.7 µM 40% | [5]; [17] -17% | [6]; at 1.2 µM -12% | [6]; at 3.7 µM 50% | [6]; [17] 56% | [7]; at 1.2 µM -13% | [7]; at 3.7 µM -10% | [8]; [17] 13% | [9]; at 1.2 µM -32% | [9]; at 3.7 µM 34% | [10]; [17] 45% | [11]; at 1.2 µM -6% | [11]; at 3.7 µM 51% | [11]; [17] 67% | [12]; at 1.2 µM 6% | [12]; at 3.7 µM 7% | [13]; at 1.2 µM -5% | [13]; at 3.7 µM 11% | [14]; at 1.2 µM 28% | [14]; at 3.7 µM 36% | [15]; [17] 33% | [16]; at 1.2 µM 12% | [16]; at 3.7 µM 3%

O=C(O)CNC(c1ccccc1)(c1ccccc1)c1ccccc1
inactive: [1]; at 1.2 µM -9% | [1]; at 3.7 µM -2% | [1]; at 11.0 µM -2% | [2]; at 1.2 µM -15% | [2]; at 3.7 µM -9% | [2]; at 11.0 µM -25% | [3]; at 1.2 µM 11% | [3]; at 3.7 µM 4% | [3]; at 11.0 µM -6% | [3]; at 33.0 µM -3% | [3]; at 100.0 µM -5% | [4]; at 1.2 µM 19% | [4]; at 3.7 µM 13% | [4]; at 11.0 µM 16% | [5]; at 1.2 µM -10% | [5]; at 3.7 µM -2% | [5]; [17] 43% | [5]; at 11.0 µM -2% | [6]; at 1.2 µM -1% | [6]; at 3.7 µM 12% | [6]; [17] 35% | [6]; at 11.0 µM 6% | [7]; at 1.2 µM -2% | [7]; at 3.7 µM -6% | [7]; at 11.0 µM -6% | [8]; [17] 2% | [9]; at 1.2 µM -14% | [9]; at 3.7 µM -12% | [9]; at 11.0 µM -6% | [10]; [17] 18% | [11]; at 1.2 µM -5% | [11]; at 3.7 µM 13% | [11]; [17] -8% | [11]; at 11.0 µM 24% | [12]; at 1.2 µM -27% | [12]; at 3.7 µM -20% | [12]; at 11.0 µM -9% | [13]; at 1.2 µM -32% | [13]; at 3.7 µM -29% | [13]; at 11.0 µM -20% | [14]; at 1.2 µM 3% | [14]; at 3.7 µM 3% | [14]; at 11.0 µM 5% | [15]; [17] 37% | [16]; at 1.2 µM -5% | [16]; at 3.7 µM -6% | [16]; at 11.0 µM -4%
active: [1]; at 33.0 µM 92% | [1]; at 100.0 µM 98% | [2]; at 33.0 µM 83% | [2]; at 100.0 µM 97% | [4]; at 33.0 µM 87% | [4]; at 100.0 µM 96% | [5]; at 33.0 µM 87% | [5]; [18] 97% | [5]; at 50.0 µM 86.3% | [5]; at 100.0 µM 96% | [6]; at 33.0 µM 91% | [6]; [18] 91% | [6]; at 50.0 µM 90% | [6]; at 100.0 µM 99% | [7]; at 33.0 µM 90% | [7]; at 100.0 µM 98% | [8]; [18] 98% | [8]; at 50.0 µM 90.8% | [9]; at 33.0 µM 85% | [9]; at 100.0 µM 98% | [10]; [18] 99% | [10]; at 50.0 µM 86.3% | [11]; at 33.0 µM 94% | [11]; [18] 97% | [11]; at 50.0 µM 90.7% | [11]; at 100.0 µM 98% | [12]; at 33.0 µM 82% | [12]; at 100.0 µM 98% | [13]; at 33.0 µM 82% | [13]; at 100.0 µM 97% | [14]; at 33.0 µM 89% | [14]; at 100.0 µM 97% | [15]; [18] 91% | [15]; at 50.0 µM 89.9% | [16]; at 33.0 µM 89% | [16]; at 100.0 µM 97%
